TGFb SMAD3 inh: blocks TGF-b signaling. HepG2 CAGA-GFP TGF-b/SMAD3 reporter, GFP fluorescence, 18 h; TGF-beta stimulated, 500 pg/mL final. Potency, µM (doses to about 46.1 µM), for the others: at the top dose activity, negative = inhibition, most hits filed as inhibitors. AID 588855. hit rate 1.2% among 410,000; further: potency means the concentration at half of the fitted maximal effect; on the % scale 0 is the no-effect control and ±100 the full control effect; nearly all actives have a fitted effect of over 65% in size
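HEPG2 CAGA-GFP cells (1000/well, DMEM with 1% FBS) were pre-incubated 2 h at 37 degrees C, given compound by pin tool, then stimulated with TGF-beta at 500 pg/mL final for 18 h before per-cell GFP fluorescence imaging.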
HepG2 tox: counter-screen for TGF-b inhibitors: cytotoxicity in HepG2 cells; HepG2 CAGA-GFP viability, ATP luminescence, 18 h; Potency, µM (doses to about 46.1 µM), for inactives: at the top dose activity change, negative = cytotoxicity, actives largely listed as cytotoxic; hit rate 0.76% among 410,000; AID 588856; further: potency means the concentration at half of the fitted maximal effect
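CellTiter-Glo luminescence gave cytotoxicity after 18 hours at 37 degrees C. The cells were HepG2 CAGA-GFP in 1% FBS DMEM, stimulated with 500 pg/mL TGF-beta after compound addition. %Activity was normalised to no-cell wells (complete cell-killing) and DMSO (no toxicity), and curves were fitted and classified.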
ATXN2 expr inh: inhibitors of ATXN2 expression. hit rate 0.72% among 360,000. Potency, µM (titrated, usually from 57 µM), for the others: at the top dose activity change, negative = inhibition, hits mostly inhibitors. HEK-293 ATXN2-luciferase reporter, luminescence, 24 h; further: potency means the concentration at half of the fitted maximal effect; on the % scale 0 is the no-effect control and ±100 the full control effect; nearly all actives have a fitted effect of over 55% in size
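ATXN2-luciferase reporter cells (luciferase flanked by upstream and downstream ATXN2 gene portions) were treated 24 h at 37 °C with compounds at up to 57 uM. SteadyGlo luminescence gave expression; GF-AFC fluorescence gave viability.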
DRD3 antagonist: antagonists of human D3 dopamine receptor | P35462 | D3R cells, DiscoveRx beta-arrestin luminescence, antagonist mode; stronger effect = lower value | max response, negative = inhibition, % | hit rate 2.5% among 360,000; in the data active means max response below about -50%; inconclusive means no clear call, values can overlap the other calls; further: on the % scale 0 is the no-effect control and ±100 the full control effect
Target sequence (P35462 whole entry, looked up): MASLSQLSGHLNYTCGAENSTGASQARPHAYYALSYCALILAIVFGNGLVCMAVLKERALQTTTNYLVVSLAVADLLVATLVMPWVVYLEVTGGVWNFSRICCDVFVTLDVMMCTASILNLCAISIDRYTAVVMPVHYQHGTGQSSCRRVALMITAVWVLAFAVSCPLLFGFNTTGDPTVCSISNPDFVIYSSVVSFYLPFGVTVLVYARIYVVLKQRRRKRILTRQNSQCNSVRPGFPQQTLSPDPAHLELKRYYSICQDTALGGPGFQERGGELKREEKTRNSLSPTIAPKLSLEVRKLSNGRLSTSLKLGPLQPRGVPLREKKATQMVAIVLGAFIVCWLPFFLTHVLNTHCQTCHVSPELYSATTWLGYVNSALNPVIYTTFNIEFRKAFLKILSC
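Cells plated overnight at 1500 cells/well, then exposed to library compounds with dopamine controls for 90 minutes at 37 degrees C. DiscoveRx reagent added for 30–60 minutes at room temperature; luminescence read, quantitative HTS format.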
DRD3 agonist: D3 dopamine receptor (human) agonism | P35462 | D3R DiscoveRx beta-arrestin cells, luminescence, 90 min | max activation, % | hit rate 0.58% among 410,000 | AID 652048; in the data active means max activation above about 30%; further: 0% is about no effect
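Agonist-mode cell screen: cells plated at 1500/well and incubated overnight at 37 °C, then exposed to library compounds for 90 min at 37 °C. Detection reagent was added for 30–60 min at room temperature, and luminescence was read.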
ATXN viability: viability counter-screen for ATXN expression inhibitors; Potency, µM (doses to about 56.7 µM), usual class: cytotoxic; hit rate 0.49% among 400,000; S2 cells (HEK-293 line with an ATXN2-luciferase reporter) viability, CellTiter-Fluor protease fluorescence, 24 h; further: potency means the concentration at half of the fitted maximal effect; nearly all actives have a fitted effect of over 40% in size
* hit, by the source's call; i = inactive; u = inconclusive; x = no result shown; ! = a repeat was not active. The list is not random: actives were taken first. Their share in the collection is about 4.7%. Unless noted, the call rests on the fitted dose curve; in most records, active means well fitted curve in the direction sought with a large enough effect; inconclusive means small, poorly fitted or top-dose-only effect, or another doubt; inactive means no such curve, though single readings can be large; an effect the other way counts as inactive or inconclusive.

SMILES	TGFb SMAD3 inh	HepG2 tox	ATXN2 expr inh	DRD3 antagonist	DRD3 agonist	ATXN viability
CNc1nc(-c2ccc(OC)cc2)c(-c2ccc(OC)cc2)s1	3%	-21%	3%	-7	49*	i
O=C(CSC1=NCCN1)Nc1cccc(C(F)(F)F)c1	-1%	-46%	32%	-65*	-11	i
COc1ccccc1NC1=NCC(=O)N1Cc1ccccc1	-7%	1%	5%	0	2	i
COC(=O)c1nnn(-c2cccc(C)c2)c1C(=O)OC	u	-34%	-6%	x	-13	i
CCCCNC(=O)COC(=O)c1c2c(nc3ccccc13)/C(=C/c1cccs1)CC2	u	-14%	27%	11	69*	x
CCCOc1cccc(-c2cc(C(=O)N/N=C/c3cccnc3)c3ccccc3n2)c1	u	5%	24%	9	-5	i
CC(=O)N(C)c1ccc(/C=C2\C=Cc3ccccc32)cc1	0%	-42%	x	x	x	x
COc1ccc(C2=C(C(C)=O)Sc3nnc(-c4ccccc4)n3N2C(C)=O)cc1	4%	-20%	x	x	-1	x
CC(=O)Nc1ccc(-c2nnc(SCc3ccccc3)n2C)cc1	7%	2%	x	x	x	x
Cc1ccc(C(=O)COC(=O)c2ccncc2)cc1[N+](=O)[O-]	-4%	-4%	4%	-92*	-6	i
CCC1CCCCN1CCCNC(=O)c1sc2nc(C)cc(C)c2c1-n1cccc1 (configuration not stated)	u	-18%	x	x	-8	x
CC(C)NC(=O)CN1CCN(C(c2ccnc3ccccc23)c2nnnn2-c2ccc3c(c2)OCCO3)CC1 (configuration not stated)	x	x	15%	-8	2	i
CC(C)C1C(=O)N(Cc2cn(CCC3OCCO3)nn2)CCS(=O)(=O)N1Cc1ccc(-c2ccc(Cl)cc2)cc1 (configuration not stated)	u	-70%	28µM*	u	-1	u
CN(C)/[N+]([O-])=N/Oc1cc(F)c([N+](=O)[O-])cc1[N+](=O)[O-]	-10%	-11%	x	x	x	x
CCN(CC)CC(=O)c1c(C)n(C)c2ccc(OC)cc12	4%	-4%	x	x	x	x
COC(=O)CSc1cccc2c1C(=O)CC2c1ccccc1 (configuration not stated)	2%	3%	x	5	1	i
O=S(=O)(c1ccc(Cl)cc1)c1snnc1-c1ccccc1	14µM*	-73%	20µM*	-64*	-10	25µM*
CCOc1ccc(CN2CCCC(CO)(Cc3ccc(F)cc3)C2)cc1 (configuration not stated)	-6%	-15%	-20%	-20	-19	i
COc1ccc([C@H]2CC(=O)C=C(c3ccccc3)C2)cc1OC	-12%	-21%	-26%	13	14	i
Cc1ccc(Cl)cc1N1CCN(CC(O)COC(C)C)CC1 (configuration not stated)	0%	-15%	-6%	-79*	-14	i
Cc1nn(-c2ccccc2)c(C)c1CC(=O)NCC1Cc2cc(F)cc(-c3cccnc3)c2O1 (configuration not stated)	x	x	x	x	x	i
COc1ccc(C)cc1NC(=O)c1ccc(CN2CCc3ccccc3C2)cc1	7%	1%	-19%	-69*	-19	i
CC(C)Nc1nc(Cl)nc(NC2CCCCC2)n1	-28%	-42%	17%	1	5	u
CCOC(=O)c1sc(N/N=C/c2cccc(C)c2)nc1C	-13%	-26%	32%	7	-1	i
C/C=C1\COC(C(=O)NCCN2CCOCC2)(C(F)(F)F)C=C1C=C(C)C (configuration not stated)	-31%	-12%	x	x	x	x
SMILES	TGFb SMAD3 inh	HepG2 tox	ATXN2 expr inh	DRD3 antagonist	DRD3 agonist	ATXN viability
COc1ccc(C)cc1NC(=O)CSc1ccc(-c2ccccn2)nn1	u	0%	14µM*	13	-3	u
CCOc1ccc(CN2CCC(n3nccc3NC(=O)CCCc3ccccc3)CC2)cc1	u	1%	x	-55*	-2	i
COC(=O)C1=C(C)NC(C)=C(C(=O)OCC(C)C)C1c1ccccc1[N+](=O)[O-] (configuration not stated)	18µM*	-45%	u	-8	-11	u
Nc1nc2c(ncn2[C@H]2C[C@H](O)[C@@H](CO)O2)c(=O)[nH]1	-4%	8%	-2%	0	-8	i
CCOc1ccc(CNC2CCCc3ccccc32)cc1 (configuration not stated)	u	-25%	-28%	-51*	-22	i
CC(=NNC1=NCCN1)c1cn(C2=NCCN2)nc1C	-18%	-17%	-3%	-50*	-5	i
O=C(O)c1ccccc1OP(=O)(O)O	x	x	5%	x	-5	i
Cc1cccc(N2CCN(CC(O)COCc3cccs3)CC2)c1C (configuration not stated)	16%	14%	5%	-6	58*	i
COc1ccc(C(=O)NN/C=C/C(=O)c2ccc(Br)cc2)cc1	u	-29%	x	-29	-11	u
CC(=O)N1CCc2cc(S(=O)(=O)NC(Cc3ccccc3)C(=O)Nc3cc(C)ccn3)ccc21 (configuration not stated)	-1%	3%	-18%	-71*	-12	i
CC(C)C(=O)Nc1ccc2c(c1)nc(CCN1CCN(c3ccccn3)CC1)n2C	1%	0%	-23%	22	62*	i
Cc1cccc2sc(NNC(=O)c3ccc(S(=O)(=O)N4CCCC(C)C4)cc3)nc12 (configuration not stated)	13µM*	-61%	u	42	17	i
Cc1ccc(C)c(S(=O)(=O)Nc2ccc(C(=O)NCC(c3ccco3)N(C)C)cc2)c1 (configuration not stated)	-4%	-5%	5%	-53*	0	u
OC(CNC1CCCC1)COc1ccccc1Br (configuration not stated)	1%	-16%	x	-19	-7	i
OC(CNC1Cc2ccccc2C1)COc1ccc(F)cc1 (configuration not stated)	-8%	-23%	-19%	-64*	-29	i
CC(=O)NC(c1ccc(C(C)C)cc1)c1ccc2cccnc2c1O (configuration not stated)	u	-54%	3.2µM*	-20	4	u
COc1ccc(CCCN2CCC(CN3C(=S)NC[C@@H]3Cc3ccccc3)CC2)cc1OC	5%	-24%	-7%	-55*	-57	i

Screening data: PubChem, National Center for Advancing Translational Sciences (NCATS)
